Source: ChEMBL document CHEMBL2218924, “A broad activity screen in support of a chemogenomic map for kinase signalling research and drug discovery” (Biochem J, 2013)

Experiments:
[1] = target: Death-associated protein kinase 1 (Homo sapiens) (UniProt P53355); settings: at 10 µM
[2] = target: Death-associated protein kinase 2 (Homo sapiens) (UniProt Q9UIK4); settings: at 1 µM
[3] = target: Death-associated protein kinase 2 (Homo sapiens) (UniProt Q9UIK4); settings: at 10 µM
[4] = target: T1, Serine/threonine-protein kinase DCLK2 (Homo sapiens) (UniProt Q8N568); settings: at 1 µM
T1 sequence (whole entry): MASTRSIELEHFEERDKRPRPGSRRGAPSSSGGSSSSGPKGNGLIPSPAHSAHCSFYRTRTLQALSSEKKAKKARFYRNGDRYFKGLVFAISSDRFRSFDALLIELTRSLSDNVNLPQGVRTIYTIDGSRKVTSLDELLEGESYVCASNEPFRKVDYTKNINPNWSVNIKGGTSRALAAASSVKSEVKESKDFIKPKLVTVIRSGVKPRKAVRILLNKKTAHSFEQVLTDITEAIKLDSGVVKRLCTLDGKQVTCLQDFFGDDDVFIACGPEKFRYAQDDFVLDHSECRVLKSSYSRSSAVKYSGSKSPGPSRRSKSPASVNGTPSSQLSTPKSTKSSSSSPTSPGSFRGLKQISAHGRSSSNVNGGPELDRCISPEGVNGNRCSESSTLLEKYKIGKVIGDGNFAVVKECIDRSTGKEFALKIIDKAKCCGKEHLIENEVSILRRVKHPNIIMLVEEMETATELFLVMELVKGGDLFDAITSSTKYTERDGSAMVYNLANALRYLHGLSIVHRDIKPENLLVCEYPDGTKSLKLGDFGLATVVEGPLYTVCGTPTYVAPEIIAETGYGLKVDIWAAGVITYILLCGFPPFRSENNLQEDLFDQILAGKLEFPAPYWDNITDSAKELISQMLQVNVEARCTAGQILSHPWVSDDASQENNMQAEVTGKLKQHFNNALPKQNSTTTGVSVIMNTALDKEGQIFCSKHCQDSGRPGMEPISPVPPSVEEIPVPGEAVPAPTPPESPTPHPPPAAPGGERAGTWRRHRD

[5] = target: T1, Serine/threonine-protein kinase DCLK2 (Homo sapiens); settings: at 10 µM
[6] = target: T2, Discoidin domain-containing receptor 2 (Homo sapiens) (UniProt Q16832); settings: at 1 µM
T2 sequence (whole entry): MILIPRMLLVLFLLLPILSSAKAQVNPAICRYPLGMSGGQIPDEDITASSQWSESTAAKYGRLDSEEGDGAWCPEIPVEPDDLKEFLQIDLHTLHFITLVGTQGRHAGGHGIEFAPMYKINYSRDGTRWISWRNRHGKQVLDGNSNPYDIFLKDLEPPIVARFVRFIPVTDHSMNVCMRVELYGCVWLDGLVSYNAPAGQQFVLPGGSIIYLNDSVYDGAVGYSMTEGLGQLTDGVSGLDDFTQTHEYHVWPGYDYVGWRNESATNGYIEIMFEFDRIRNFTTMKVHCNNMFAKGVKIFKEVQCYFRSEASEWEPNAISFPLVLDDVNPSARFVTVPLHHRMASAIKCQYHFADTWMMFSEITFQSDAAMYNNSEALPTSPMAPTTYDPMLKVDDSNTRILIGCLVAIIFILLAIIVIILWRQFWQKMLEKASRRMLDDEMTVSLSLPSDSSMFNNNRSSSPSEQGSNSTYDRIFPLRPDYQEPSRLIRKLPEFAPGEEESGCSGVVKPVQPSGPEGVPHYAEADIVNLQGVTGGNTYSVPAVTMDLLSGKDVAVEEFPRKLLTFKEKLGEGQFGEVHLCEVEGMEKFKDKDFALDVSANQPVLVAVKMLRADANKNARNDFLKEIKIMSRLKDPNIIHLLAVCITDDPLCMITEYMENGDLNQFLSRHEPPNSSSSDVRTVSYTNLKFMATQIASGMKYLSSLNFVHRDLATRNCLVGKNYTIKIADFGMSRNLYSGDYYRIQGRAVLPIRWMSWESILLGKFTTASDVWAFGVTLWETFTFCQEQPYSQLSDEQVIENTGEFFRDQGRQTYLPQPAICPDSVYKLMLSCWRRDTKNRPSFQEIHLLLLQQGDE

[7] = target: T2, Discoidin domain-containing receptor 2 (Homo sapiens); settings: at 10 µM
[8] = target: T3, Myotonin-protein kinase (Homo sapiens) (UniProt Q09013); settings: at 1 µM
T3 sequence (whole entry): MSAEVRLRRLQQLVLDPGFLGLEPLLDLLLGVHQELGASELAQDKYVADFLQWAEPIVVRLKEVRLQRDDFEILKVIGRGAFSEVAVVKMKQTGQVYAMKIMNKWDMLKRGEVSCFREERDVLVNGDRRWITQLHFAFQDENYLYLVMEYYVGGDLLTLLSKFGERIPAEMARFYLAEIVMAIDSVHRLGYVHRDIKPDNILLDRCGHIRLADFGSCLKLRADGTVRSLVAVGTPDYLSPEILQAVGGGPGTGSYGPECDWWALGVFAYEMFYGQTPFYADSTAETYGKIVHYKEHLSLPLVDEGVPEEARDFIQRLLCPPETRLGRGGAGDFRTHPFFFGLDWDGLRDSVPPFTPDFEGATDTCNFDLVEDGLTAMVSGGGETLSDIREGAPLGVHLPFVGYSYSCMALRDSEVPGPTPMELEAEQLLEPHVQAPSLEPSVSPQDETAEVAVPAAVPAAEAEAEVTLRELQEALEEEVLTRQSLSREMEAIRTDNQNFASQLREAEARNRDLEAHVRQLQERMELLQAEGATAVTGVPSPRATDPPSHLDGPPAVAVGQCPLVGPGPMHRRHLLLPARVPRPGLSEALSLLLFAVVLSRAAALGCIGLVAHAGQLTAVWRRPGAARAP

[9] = target: T3, Myotonin-protein kinase (Homo sapiens); settings: at 10 µM
[10] = target: T4, Serine/threonine-protein kinase 17A (Homo sapiens) (UniProt Q9UEE5); settings: at 1 µM
T4 sequence (whole entry): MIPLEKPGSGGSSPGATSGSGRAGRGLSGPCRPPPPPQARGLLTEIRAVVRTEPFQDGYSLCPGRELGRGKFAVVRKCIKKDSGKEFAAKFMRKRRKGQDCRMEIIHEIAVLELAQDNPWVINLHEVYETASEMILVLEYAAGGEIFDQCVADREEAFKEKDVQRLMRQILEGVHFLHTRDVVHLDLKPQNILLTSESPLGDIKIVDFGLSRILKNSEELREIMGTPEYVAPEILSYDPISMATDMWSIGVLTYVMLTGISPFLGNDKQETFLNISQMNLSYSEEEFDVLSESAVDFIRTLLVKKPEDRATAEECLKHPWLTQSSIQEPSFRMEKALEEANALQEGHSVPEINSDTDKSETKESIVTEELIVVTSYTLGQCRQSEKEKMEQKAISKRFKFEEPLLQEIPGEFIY

[11] = target: T4, Serine/threonine-protein kinase 17A (Homo sapiens); settings: at 10 µM
[12] = target: T5, Dual specificity tyrosine-phosphorylation-regulated kinase 2 (Homo sapiens) (UniProt Q92630); settings: at 1 µM
T5 sequence (whole entry): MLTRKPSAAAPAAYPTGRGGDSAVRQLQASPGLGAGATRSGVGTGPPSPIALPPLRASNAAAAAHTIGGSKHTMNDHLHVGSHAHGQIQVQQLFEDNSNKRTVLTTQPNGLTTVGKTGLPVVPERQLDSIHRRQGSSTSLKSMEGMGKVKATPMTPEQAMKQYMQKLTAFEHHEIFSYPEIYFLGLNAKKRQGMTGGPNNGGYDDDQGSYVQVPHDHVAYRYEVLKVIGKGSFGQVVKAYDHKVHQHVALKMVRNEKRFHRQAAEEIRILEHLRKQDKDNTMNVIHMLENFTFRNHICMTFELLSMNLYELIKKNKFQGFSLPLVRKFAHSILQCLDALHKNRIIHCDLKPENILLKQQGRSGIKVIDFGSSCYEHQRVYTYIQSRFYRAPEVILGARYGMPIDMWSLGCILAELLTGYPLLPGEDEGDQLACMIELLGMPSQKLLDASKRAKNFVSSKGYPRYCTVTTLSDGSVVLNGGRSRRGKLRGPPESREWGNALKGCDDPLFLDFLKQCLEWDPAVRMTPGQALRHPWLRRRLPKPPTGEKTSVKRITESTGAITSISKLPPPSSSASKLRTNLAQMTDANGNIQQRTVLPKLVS

[13] = target: T5, Dual specificity tyrosine-phosphorylation-regulated kinase 2 (Homo sapiens); settings: at 10 µM
[14] = target: T6, Ephrin type-A receptor 1 (Homo sapiens) (UniProt P21709); settings: at 1 µM
T6 sequence (whole entry): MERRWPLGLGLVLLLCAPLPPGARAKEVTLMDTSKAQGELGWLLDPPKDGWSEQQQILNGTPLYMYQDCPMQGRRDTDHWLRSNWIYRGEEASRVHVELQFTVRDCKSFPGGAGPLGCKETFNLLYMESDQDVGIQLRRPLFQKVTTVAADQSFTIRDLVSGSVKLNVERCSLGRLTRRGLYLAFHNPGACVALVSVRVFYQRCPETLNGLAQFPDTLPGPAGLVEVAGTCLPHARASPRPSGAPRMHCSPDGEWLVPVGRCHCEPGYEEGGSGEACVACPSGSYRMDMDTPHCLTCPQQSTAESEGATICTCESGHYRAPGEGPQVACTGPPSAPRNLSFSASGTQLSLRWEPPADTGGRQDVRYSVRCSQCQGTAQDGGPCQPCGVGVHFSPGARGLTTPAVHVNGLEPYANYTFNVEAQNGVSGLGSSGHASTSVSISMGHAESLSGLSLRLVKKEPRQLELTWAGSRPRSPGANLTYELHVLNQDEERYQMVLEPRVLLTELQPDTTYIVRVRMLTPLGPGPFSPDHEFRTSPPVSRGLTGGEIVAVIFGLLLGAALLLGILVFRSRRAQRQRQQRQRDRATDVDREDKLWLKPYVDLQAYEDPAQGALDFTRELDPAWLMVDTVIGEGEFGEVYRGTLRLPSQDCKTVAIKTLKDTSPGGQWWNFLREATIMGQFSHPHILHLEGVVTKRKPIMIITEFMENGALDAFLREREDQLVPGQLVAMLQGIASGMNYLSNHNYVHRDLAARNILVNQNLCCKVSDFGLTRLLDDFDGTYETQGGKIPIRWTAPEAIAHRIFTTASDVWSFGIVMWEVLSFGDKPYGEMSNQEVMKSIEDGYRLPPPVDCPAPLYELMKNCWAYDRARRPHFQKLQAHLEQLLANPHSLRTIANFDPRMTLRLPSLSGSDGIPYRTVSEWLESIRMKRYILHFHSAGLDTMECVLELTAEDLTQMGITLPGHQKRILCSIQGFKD

[15] = target: T6, Ephrin type-A receptor 1 (Homo sapiens); settings: at 10 µM
[16] = target: Ephrin type-A receptor 2 (Homo sapiens) (UniProt P29317); settings: at 1 µM
Sequence of Ephrin type-A receptor 2 (Homo sapiens) (P29317 whole entry): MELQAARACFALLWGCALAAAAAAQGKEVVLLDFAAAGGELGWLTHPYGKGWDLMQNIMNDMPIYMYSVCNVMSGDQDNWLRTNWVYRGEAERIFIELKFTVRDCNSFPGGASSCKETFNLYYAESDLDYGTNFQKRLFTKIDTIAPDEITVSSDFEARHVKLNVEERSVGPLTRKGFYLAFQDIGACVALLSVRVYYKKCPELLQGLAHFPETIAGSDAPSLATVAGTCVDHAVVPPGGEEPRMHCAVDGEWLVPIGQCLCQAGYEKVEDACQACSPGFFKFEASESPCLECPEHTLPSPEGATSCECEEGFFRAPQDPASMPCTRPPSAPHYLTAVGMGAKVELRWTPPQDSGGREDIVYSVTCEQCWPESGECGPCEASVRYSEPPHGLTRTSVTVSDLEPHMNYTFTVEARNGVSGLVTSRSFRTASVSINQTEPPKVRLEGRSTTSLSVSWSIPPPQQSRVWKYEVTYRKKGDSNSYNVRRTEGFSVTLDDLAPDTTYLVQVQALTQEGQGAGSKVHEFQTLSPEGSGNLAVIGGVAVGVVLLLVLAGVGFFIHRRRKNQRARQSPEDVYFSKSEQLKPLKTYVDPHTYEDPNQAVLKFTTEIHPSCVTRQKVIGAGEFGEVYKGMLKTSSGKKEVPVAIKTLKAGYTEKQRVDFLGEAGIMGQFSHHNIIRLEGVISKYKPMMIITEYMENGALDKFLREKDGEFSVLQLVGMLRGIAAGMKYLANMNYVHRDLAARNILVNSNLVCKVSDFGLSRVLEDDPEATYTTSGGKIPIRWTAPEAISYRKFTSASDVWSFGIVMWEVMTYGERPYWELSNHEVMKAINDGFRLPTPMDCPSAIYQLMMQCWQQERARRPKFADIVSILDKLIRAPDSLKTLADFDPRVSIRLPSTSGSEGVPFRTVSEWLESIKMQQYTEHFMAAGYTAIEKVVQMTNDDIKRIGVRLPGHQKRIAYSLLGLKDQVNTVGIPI

[17] = target: Ephrin type-A receptor 2 (Homo sapiens) (UniProt P29317); settings: at 10 µM
[18] = target: T7, Ephrin type-A receptor 3 (Homo sapiens) (UniProt P29320); settings: at 1 µM
T7 sequence (whole entry): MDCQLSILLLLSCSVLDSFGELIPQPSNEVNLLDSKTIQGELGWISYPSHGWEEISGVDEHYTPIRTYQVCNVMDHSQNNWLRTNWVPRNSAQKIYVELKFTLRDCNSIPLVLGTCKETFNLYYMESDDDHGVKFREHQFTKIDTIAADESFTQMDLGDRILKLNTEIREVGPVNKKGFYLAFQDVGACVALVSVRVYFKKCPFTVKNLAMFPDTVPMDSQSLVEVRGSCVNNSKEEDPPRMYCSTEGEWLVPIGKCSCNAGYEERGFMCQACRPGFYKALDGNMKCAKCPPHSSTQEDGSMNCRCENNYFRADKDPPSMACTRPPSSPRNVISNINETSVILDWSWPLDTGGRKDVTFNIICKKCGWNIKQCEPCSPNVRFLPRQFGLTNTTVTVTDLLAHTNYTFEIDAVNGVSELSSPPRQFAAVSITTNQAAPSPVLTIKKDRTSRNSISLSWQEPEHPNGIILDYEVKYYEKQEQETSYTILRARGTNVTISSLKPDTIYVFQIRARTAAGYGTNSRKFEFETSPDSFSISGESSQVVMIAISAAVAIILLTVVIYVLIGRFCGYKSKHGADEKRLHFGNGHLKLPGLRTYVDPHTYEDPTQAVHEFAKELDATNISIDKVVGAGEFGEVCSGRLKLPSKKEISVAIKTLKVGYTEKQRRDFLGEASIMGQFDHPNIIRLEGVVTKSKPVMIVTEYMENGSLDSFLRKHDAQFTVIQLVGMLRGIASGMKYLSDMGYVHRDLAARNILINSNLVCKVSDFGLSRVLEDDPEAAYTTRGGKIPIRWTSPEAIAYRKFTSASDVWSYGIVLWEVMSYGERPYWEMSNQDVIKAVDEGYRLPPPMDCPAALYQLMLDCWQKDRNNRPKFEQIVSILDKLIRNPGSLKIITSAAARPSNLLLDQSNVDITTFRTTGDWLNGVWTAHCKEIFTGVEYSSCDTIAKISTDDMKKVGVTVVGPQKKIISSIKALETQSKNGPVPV

[19] = target: Epidermal growth factor receptor (Homo sapiens) (UniProt P00533); settings: at 1 µM
Sequence of Epidermal growth factor receptor (Homo sapiens) (P00533 whole entry): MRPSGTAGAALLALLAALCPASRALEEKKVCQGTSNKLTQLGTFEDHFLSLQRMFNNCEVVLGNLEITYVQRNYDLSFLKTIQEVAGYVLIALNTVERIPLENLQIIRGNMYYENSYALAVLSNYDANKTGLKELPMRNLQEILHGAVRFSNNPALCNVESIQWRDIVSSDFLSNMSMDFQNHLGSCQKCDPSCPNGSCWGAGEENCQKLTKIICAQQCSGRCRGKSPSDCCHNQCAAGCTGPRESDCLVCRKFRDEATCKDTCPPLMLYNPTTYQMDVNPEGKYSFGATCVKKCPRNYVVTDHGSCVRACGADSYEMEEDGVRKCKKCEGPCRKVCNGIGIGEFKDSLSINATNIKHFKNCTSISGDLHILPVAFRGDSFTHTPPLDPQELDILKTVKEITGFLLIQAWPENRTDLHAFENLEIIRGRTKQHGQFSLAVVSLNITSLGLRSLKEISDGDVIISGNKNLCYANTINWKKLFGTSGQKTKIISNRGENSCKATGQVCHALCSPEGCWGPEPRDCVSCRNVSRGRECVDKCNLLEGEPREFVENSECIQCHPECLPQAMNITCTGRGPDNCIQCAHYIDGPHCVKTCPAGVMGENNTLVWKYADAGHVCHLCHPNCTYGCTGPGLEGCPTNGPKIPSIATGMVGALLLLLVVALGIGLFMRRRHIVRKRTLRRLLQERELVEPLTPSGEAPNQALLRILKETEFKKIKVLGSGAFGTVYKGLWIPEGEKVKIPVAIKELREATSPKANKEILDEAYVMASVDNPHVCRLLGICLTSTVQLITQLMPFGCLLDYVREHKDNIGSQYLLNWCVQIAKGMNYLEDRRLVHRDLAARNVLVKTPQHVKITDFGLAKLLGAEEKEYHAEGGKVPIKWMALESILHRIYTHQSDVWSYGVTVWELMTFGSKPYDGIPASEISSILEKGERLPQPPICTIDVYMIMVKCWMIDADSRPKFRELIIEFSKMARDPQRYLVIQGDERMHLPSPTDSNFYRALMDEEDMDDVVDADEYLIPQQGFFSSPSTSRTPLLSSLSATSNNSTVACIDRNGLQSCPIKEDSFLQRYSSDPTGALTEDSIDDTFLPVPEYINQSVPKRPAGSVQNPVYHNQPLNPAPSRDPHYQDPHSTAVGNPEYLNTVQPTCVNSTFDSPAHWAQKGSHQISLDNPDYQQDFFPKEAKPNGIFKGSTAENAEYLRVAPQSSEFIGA

[20] = target: Epidermal growth factor receptor (Homo sapiens) (UniProt P00533); settings: at 10 µM

Sequence of Death-associated protein kinase 2 (Homo sapiens) (Q9UIK4 whole entry, looked up): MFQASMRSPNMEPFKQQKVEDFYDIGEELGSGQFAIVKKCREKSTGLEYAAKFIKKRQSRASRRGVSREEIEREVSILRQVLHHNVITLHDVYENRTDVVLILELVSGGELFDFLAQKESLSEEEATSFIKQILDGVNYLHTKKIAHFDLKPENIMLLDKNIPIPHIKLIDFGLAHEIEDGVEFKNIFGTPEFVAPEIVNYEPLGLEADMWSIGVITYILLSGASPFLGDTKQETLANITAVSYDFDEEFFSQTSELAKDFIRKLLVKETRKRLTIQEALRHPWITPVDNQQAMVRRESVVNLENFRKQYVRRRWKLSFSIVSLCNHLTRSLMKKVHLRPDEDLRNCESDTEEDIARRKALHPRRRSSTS
Sequence of Death-associated protein kinase 1 (Homo sapiens) (P53355 whole entry, looked up): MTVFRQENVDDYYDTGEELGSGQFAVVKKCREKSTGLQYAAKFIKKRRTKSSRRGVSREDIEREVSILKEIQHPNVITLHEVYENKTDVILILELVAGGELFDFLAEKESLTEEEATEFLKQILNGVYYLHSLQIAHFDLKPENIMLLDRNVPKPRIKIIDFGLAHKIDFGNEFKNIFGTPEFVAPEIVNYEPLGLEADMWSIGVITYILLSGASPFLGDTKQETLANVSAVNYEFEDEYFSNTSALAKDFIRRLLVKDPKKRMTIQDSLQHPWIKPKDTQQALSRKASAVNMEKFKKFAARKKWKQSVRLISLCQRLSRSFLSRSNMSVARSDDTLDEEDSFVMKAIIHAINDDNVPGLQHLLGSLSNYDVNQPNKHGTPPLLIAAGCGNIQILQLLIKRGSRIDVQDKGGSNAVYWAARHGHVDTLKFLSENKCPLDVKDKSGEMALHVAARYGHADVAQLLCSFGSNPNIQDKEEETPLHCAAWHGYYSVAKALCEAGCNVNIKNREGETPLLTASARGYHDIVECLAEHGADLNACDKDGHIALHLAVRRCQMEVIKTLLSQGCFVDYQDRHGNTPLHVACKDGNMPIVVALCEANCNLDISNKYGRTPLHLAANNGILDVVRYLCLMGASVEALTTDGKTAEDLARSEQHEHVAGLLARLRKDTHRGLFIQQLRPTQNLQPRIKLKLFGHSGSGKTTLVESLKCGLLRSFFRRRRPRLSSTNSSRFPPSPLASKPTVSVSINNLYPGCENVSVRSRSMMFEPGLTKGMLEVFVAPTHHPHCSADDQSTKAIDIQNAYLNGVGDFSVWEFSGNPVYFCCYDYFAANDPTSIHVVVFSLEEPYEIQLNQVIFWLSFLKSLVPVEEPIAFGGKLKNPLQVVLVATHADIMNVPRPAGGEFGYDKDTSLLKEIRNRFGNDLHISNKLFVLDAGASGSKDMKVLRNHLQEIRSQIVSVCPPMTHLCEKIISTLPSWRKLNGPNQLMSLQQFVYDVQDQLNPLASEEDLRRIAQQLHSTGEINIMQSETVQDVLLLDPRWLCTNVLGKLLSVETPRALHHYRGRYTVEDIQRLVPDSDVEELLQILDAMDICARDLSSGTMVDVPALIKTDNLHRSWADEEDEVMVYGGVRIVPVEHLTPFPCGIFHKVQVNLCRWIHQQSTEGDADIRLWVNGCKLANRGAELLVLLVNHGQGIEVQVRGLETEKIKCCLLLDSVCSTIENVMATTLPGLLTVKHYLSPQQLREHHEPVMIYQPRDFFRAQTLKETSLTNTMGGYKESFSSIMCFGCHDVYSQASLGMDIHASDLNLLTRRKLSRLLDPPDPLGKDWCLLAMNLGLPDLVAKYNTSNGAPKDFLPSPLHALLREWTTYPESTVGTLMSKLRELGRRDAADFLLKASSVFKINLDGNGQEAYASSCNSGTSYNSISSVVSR

Row | SMILES | residual activity [1] [%] | residual activity [2] [%] | residual activity [3] [%] | residual activity [4] [%] | residual activity [5] [%] | residual activity [6] [%] | residual activity [7] [%] | residual activity [8] [%] | residual activity [9] [%] | residual activity [10] [%] | residual activity [11] [%] | residual activity [12] [%] | residual activity [13] [%] | residual activity [14] [%] | residual activity [15] [%] | residual activity [16] [%] | residual activity [17] [%] | residual activity [18] [%] | residual activity [19] [%] | residual activity [20] [%]
1 | CC#CC(=O)Nc1cc2c(Nc3ccc(F)c(Cl)c3)ncnc2cn1 | 90 | 88 | 104 | 77 | 96 | 96 | 93 | 113 | 115 | 105 | 105 | 102 | 93 | 102 | 105 | 100 | 101 | 113 | – | –
2 | CCOc1cc2ncnc(Nc3cccc(Br)c3)c2cc1OCC | 85 | 105 | 102 | 84 | 66 | 93 | 66 | 109 | 135 | 113 | 60 | 92 | 58 | 32 | 4 | 85 | 18 | 81 | -5 | -4
